# Reference: PubChem BioAssay (NCI)
# This is part of a sample that, as a whole, favours compounds with a hit. Of some 83,000 tested, about 20% had one in any assay.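 96-well plates, one dose, 48 hours. Percent growth reported; active if below 10.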 Calls of active or inactive are those of the source.
# What was measured:
# Test in all cases: NCI-60 one-dose screen, 48 h (100 = growth as untreated, 0 = no growth, -100 = all killed)
# Conditions in all cases: 10 µM unless noted
# RPMI-8226 leukemia = system: RPMI-8226 leukemia
# OVCAR-8 ovarian = system: OVCAR-8 ovarian
# OVCAR-5 ovarian = system: OVCAR-5 ovarian
# OVCAR-4 ovarian = system: OVCAR-4 ovarian
# SK-OV-3 ovarian = system: SK-OV-3 ovarian
# OVCAR-3 ovarian = system: OVCAR-3 ovarian
# HS 578T breast = system: HS 578T breast
# NCI/ADR-RES ovarian = system: NCI/ADR-RES ovarian
# T-47D breast = system: T-47D breast
# BT-549 breast = system: BT-549 breast
# MDA-MB-435 melanoma = system: MDA-MB-435 melanoma
# SW-620 colon = system: SW-620 colon
# HCT-116 colon = system: HCT-116 colon
# HCC-2998 colon = system: HCC-2998 colon
# KM12 colon = system: KM12 colon
# MCF7 breast = system: MCF7 breast
# IGROV1 ovarian = system: IGROV1 ovarian
SMILES,growth (RPMI-8226 leukemia),growth (OVCAR-8 ovarian),growth (OVCAR-5 ovarian),growth (OVCAR-4 ovarian),growth (SK-OV-3 ovarian),growth (OVCAR-3 ovarian),growth (HS 578T breast),growth (NCI/ADR-RES ovarian),growth (T-47D breast),growth (BT-549 breast),growth (MDA-MB-435 melanoma),growth (SW-620 colon),growth (HCT-116 colon),growth (HCC-2998 colon),growth (KM12 colon),growth (MCF7 breast),growth (IGROV1 ovarian)
CC(C)CC(NC(=O)CN(Cc1ccccc1)S(C)(=O)=O)C(=O)O (stereo not drawn),102% (inactive),100% (inactive),94% (inactive),104% (inactive),90.9% (inactive),96.6% (inactive),91.6% (inactive),98.9% (inactive),82% (inactive),118% (inactive),94.2% (inactive),108% (inactive),100% (inactive),95% (inactive),98.6% (inactive),,
COc1ccc(-c2nc3sccn3c2-c2cc(-c3cc(OC)c(OC)c(OC)c3)on2)cc1,41.5% (inactive),94.6% (inactive),124% (inactive),84.4% (inactive),92.2% (inactive),76% (inactive),92.5% (inactive),87.5% (inactive),51.9% (inactive),,102% (inactive),105% (inactive),85.5% (inactive),98.2% (inactive),90.5% (inactive),88.5% (inactive),
CCOC(=O)c1csc(NC(=O)COc2cccc(/C=C3\Oc4cc(OC)ccc4C3=O)c2)n1,64.4% (inactive),74.2% (inactive),130% (inactive),90% (inactive),101% (inactive),78.4% (inactive),91.3% (inactive),79.4% (inactive),68.9% (inactive),84.7% (inactive),90.5% (inactive),108% (inactive),90.7% (inactive),,83.9% (inactive),81.1% (inactive),
C[C@@H]1N=C(c2ccc3ccccc3n2)Nc2nc3ccccn3c2C1=O,93.8% (inactive),101% (inactive),106% (inactive),89.5% (inactive),,109% (inactive),97.7% (inactive),93.6% (inactive),90.2% (inactive),88.8% (inactive),,99% (inactive),95.5% (inactive),101% (inactive),95.3% (inactive),76.7% (inactive),66.3% (inactive)
CCOC(=O)C/C(C)=N\NC(=O)c1ccncc1,90% (inactive),99.2% (inactive),98.3% (inactive),98.2% (inactive),101% (inactive),105% (inactive),115% (inactive),98% (inactive),92.1% (inactive),97.8% (inactive),91.7% (inactive),107% (inactive),89.3% (inactive),98.7% (inactive),107% (inactive),93.2% (inactive),
CCCc1cc2c(=O)c(C(=O)OC)c[nH]c2cc1N(CC)CC,82.5% (inactive),102% (inactive),88.8% (inactive),101% (inactive),100% (inactive),95.3% (inactive),123% (inactive),99% (inactive),94.4% (inactive),93.5% (inactive),109% (inactive),114% (inactive),96.3% (inactive),104% (inactive),105% (inactive),80.2% (inactive),
OC(c1cccc(-n2ccc(C(F)(F)F)n2)c1)c1cnccc1NC1CCCCCC1 (stereo not drawn),-33.4% (active),6.25% (active),15.2% (inactive),40.8% (inactive),,52.4% (inactive),49.8% (inactive),30% (inactive),22.6% (inactive),82.5% (inactive),-77.4% (active),-86.4% (active),-79.4% (active),-88.8% (active),-47.1% (active),-14.4% (active),38.5% (inactive)
